Experimental data from PubChem BioAssay AID1159580 (chemical genetic matrix, 2015).
In all, about 5,500 compounds went through this assay and about 2,000 (36%) were called active. Inconclusive results (about 18%) are left out. No stated cut-off is given here; in the data, active means normalized growth mostly below about 0.91 (no sharp cut-off); inconclusive means no clear call, values can overlap the other calls; inactive means mostly above about 0.92. This is one part of the list.

Experiment: chemical genetic growth profiling, strain panel (AID 1159580);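 further: tested at 20 µM; growth read once vehicle control cultures reached saturation at 30 °C; 1 = growth at the plate median or of vehicle wells; lower values mean less growth of the strain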
Settings: S. cerevisiae deletion strains, growth OD
[1] = locus YAR019C, strain CDC15, hits give low values
[2] = locus YBL105C, strain PKC1, hits give low values
[3] = locus YBR135W, strain CKS1, hits give low values
[4] = locus YBR136W, strain MEC1, hits give low values
[5] = locus YBR160W, strain CDC28, hits give low values
[6] = locus YDL017W, strain CDC7, hits give low values
[7] = locus YDL028C, strain MPS1, hits give low values
[8] = locus YDL101C, strain DUN1, hits give low values
[9] = locus YDL108W, strain KIN28, hits give low values
[10] = locus YDL132W, strain cdc53, hits give low values
[11] = locus YDL214C, strain PRR2, hits give low values
[12] = locus YDR052C, strain DBF4, hits give low values
[13] = locus YDR054C, strain cdc34, hits give low values
[14] = locus YDR226W, strain ADK1, hits give low values
[15] = locus YDR477W, strain SNF1, hits give low values
[16] = locus YER123W, strain YCK3, hits give low values
[17] = locus YER133W, strain GLC7, hits give low values
[18] = locus YFL009W, strain cdc4, hits give low values
[19] = locus YFL029C, strain CAK1, hits give low values
[20] = locus YFR003C, strain YPI1, hits give low values
[21] = locus YFR019W, strain FAB1, hits give low values
[22] = locus YFR028C, strain CDC14, hits give low values
[23] = locus YGR040W, strain KSS1, hits give low values
[24] = locus YGR052W, strain FMP48, hits give low values
[25] = locus YGR092W, strain DBF2, hits give low values
[26] = locus YHR030C, strain SLT2, hits give low values
[27] = locus YHR079C, strain IRE1, hits give low values
[28] = locus YHR082C, strain KSP1, hits give low values
[29] = locus YHR205W, strain SCH9, hits give low values
[30] = locus YIL147C, strain SLN1, hits give low values
[31] = locus YJL095W, strain BCK1, hits give low values
[32] = locus YJL128C, strain PBS2, hits give low values
[33] = locus YJL157C, strain FAR1, hits give low values
[34] = locus YJR016C, strain ILV3, hits give low values
[35] = locus YJR066W, strain TOR1 (second series), hits give low values
[36] = locus YJR066W, strain TOR1, hits give low values
[37] = locus YKL048C, strain ELM1, hits give low values
[38] = locus YKL067W, strain YNK1, hits give low values
[39] = locus YKL101W, strain HSL1, hits give low values
[40] = locus YKL193C, strain SDS22, hits give low values
[41] = locus YKL203C, strain TOR2, hits give low values
[42] = locus YLR113W, strain HOG1, hits give low values
[43] = locus YLR133W, strain CKI1, hits give low values
[44] = locus YLR403W, strain SFP1, hits give low values
[45] = locus YML070W, strain DAK1, hits give low values
[46] = locus YMR001C, strain CDC5, hits give low values
[47] = locus YMR205C, strain PFK2 (second series), hits give low values
[48] = locus YMR277W, strain FCP1, hits give low values
[49] = locus YNL006W, strain LST8, hits give low values
[50] = locus YNL020C, strain ARK1, hits give low values
[51] = locus YNL161W, strain CBK1, hits give low values
[52] = locus YNL183C, strain NPR1, hits give low values
[53] = locus YNL207W, strain RIO2, hits give low values
[54] = locus YNL222W, strain SSU72, hits give low values
[55] = locus YNL307C, strain MCK1 (second series), hits give low values
[56] = locus YOL078W, strain AVO1, hits give low values
[57] = locus YOL136C, strain PFK27, hits give low values
[58] = locus YOR061W, strain CKA2, hits give low values
[59] = locus YOR119C, strain RIO1, hits give low values
[60] = locus YOR231W, strain MKK1, hits give low values
[61] = locus YOR329C, strain SCD5, hits give low values
[62] = locus YPL031C, strain PHO85, hits give low values
[63] = locus YPL153C, strain RAD53, hits give low values
[64] = locus YPL204W, strain HRR25, hits give low values
[65] = locus YPL209C, strain IPL1, hits give low values
[66] = locus YPL256C, strain CLN2, hits give low values
[67] = locus YPR025C, strain CCL1, hits give low values
[68] = locus YPR106W, strain ISR1, hits give low values
[69] = locus YPR111W, strain DBF20, hits give low values
[70] = strain NNK1, hits give low values
[71] = strain TSCII, hits give low values

Measured: normalized growth

C[C@@H](Nc1ncnc2sc3c(c12)CCCC3)c1ccccc1
inactive: [1] 0.955 | [2] 0.955 | [3] 0.953 | [4] 0.958 | [5] 0.942 | [6] 0.961 | [7] 0.954 | [8] 0.945 | [9] 0.95 | [10] 0.951 | [11] 0.904 | [12] 0.963 | [13] 0.94 | [14] 0.963 | [15] 0.932 | [16] 0.895 | [17] 0.928 | [18] 0.951 | [19] 0.949 | [20] 0.958 | [21] 0.941 | [22] 0.951 | [23] 0.913 | [24] 0.954 | [25] 0.901 | [26] 0.924 | [27] 0.914 | [28] 0.944 | [29] 0.877 | [30] 0.954 | [31] 0.931 | [32] 0.889 | [33] 0.916 | [34] 0.963 | [35] 0.901 | [36] 0.969 | [37] 0.907 | [38] 0.917 | [39] 0.891 | [40] 0.953 | [41] 0.967 | [43] 0.919 | [44] 0.89 | [45] 0.893 | [46] 0.951 | [47] 0.919 | [48] 0.951 | [49] 0.956 | [50] 0.915 | [51] 0.954 | [52] 0.918 | [53] 0.944 | [54] 0.949 | [55] 0.912 | [56] 0.955 | [57] 0.893 | [58] 0.916 | [59] 0.979 | [60] 0.844 | [61] 0.959 | [62] 0.942 | [63] 0.918 | [64] 0.932 | [65] 0.947 | [67] 0.949 | [68] 0.93 | [69] 0.922 | [70] 0.929 | [71] 0.951
active: [42] 0.766 | [66] 0.787

CC(C)N(CCC(=O)c1ccc2ccccc2c1)Cc1ccccc1
active: locus YAL013W, strain DEP1, hits give low values 0.086 | locus YAL040C, strain CLN3, hits give low values 0.0757 | locus YCL061C, strain MRC1 (second series), hits give low values 0.0525 | locus YDR150W, strain NUM1, hits give low values 0.058 | locus YDR363W, strain ESC2, hits give low values 0.141 | locus YER002W, strain NOP16, hits give low values 0.0619 | locus YGR078C, strain PAC10, hits give low values 0.107 | locus YJR075W, strain HOC1, hits give low values 0.0706 | locus YMR307W, strain GAS1, hits give low values 0.0933 | locus YNL128W, strain TEP1, hits give low values 0.0691 | locus YNL153C, strain GIM3, hits give low values 0.0944 | locus YNL175C, strain NOP13, hits give low values 0.111 | locus YNL197C, strain WHI3, hits give low values 0.534 | locus YNL224C, strain SQS1, hits give low values 0.0703 | locus YOR083W, strain WHI5 (second series), hits give low values 0.124

CC1CCC(C(C)C)C(N(Cc2ccccc2)C(=O)c2ccccc2)C1 (configuration not stated)
inactive: [1] 0.996 | [2] 0.987 | [3] 0.986 | [4] 0.98 | [5] 0.986 | [6] 0.987 | [7] 0.994 | [8] 0.974 | [9] 0.986 | [10] 0.984 | [11] 0.961 | [12] 0.985 | [13] 0.991 | [14] 0.98 | [15] 0.98 | [16] 0.97 | [17] 0.978 | [18] 0.985 | [19] 0.994 | [20] 0.985 | [21] 0.954 | [22] 0.981 | [23] 0.963 | [24] 0.969 | [25] 0.946 | [26] 1.01 | [27] 1 | [28] 1.01 | [29] 0.911 | [30] 0.987 | [31] 0.923 | [32] 0.923 | [33] 0.979 | [34] 0.992 | [35] 0.959 | [36] 1.01 | [37] 0.958 | [38] 0.967 | [39] 0.932 | [40] 0.994 | [41] 1.01 | [42] 0.922 | [43] 0.945 | [44] 0.913 | [45] 0.961 | [46] 0.992 | [47] 0.976 | [48] 0.987 | [49] 0.988 | [50] 0.956 | [51] 0.984 | [52] 0.975 | [53] 0.979 | [54] 0.99 | [55] 0.898 | [56] 0.981 | [57] 0.925 | [58] 0.971 | [59] 1.05 | [60] 0.977 | [61] 0.991 | [62] 0.981 | [63] 0.983 | [64] 0.952 | [65] 0.986 | [66] 1.04 | [67] 0.988 | [68] 0.976 | [69] 0.948 | [70] 0.965 | [71] 0.985
